The sample as a whole holds a higher share of hits than the screen did.
KDM5B inh – inhibitors of human KDM5B histone demethylase. KDM5B demethylase, FDH-coupled NADH fluorescence (FDH is formaldehyde dehydrogenase). Potency, µM (highest dose often 57.7 µM), hits mostly inhibitors. 2.6% of 220,000 active. AID 1347165; active means well fitted inhibition curve with a large enough effect; further: nearly all actives have a fitted effect of over 70% in size
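Here, H3K4me3 peptide (12.5 µM in substrate mix) is demethylated by KDM5BΔAP, 200 nM final, after 10 min compound exposure. Formaldehyde product is coupled through FDH (0.25 U/mL in mix) to NADH fluorescence; 30-min ΔRFU feeds dose-response curves.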
A number is an active result; – = inactive; ! = not active in a repeat.

SMILES | KDM5B inh
Cc1nc(S(=O)(=O)N2CCCCC2)c(C#N)c(C)c1Cl | –
COc1cccc(C(=O)Nc2cccc(-c3nnc(-c4ccccc4)o3)c2)c1 | –
CCOc1ccc(NC(=O)c2cc(=O)c3cc(C)ccc3o2)cc1 | –
CC(C)c1noc(-c2cccn3c(CNC(=O)CCC4CCCC4)nnc23)n1 | 16µM
COc1nc2nc(CC3CC3)n(C)c2cc1-c1ccnc(C)c1 | 40µM
CCCCCc1ccc(-c2ccc(C3CCC(CCC)C(C)C3)cc2)nc1 (stereo not given) | –
CC1CC(C)(C)C(CNC(=O)CCl)C1NC(=O)CCl (stereo not given) | –
N#Cc1ccccc1N=Cc1ccc(F)cc1 | –
NC(=O)C(OC(=O)CNS(=O)(=O)Cc1ccccc1)c1ccccc1 (stereo not given) | –
COc1ccc(-c2ccc3ncc(Nc4ccc(CCO)cc4)n3n2)cn1 | –
CC(C)C(=O)N1CC(=O)N(C2CCCCC2)CC(OCc2ccccc2)C1 (stereo not given) | –
Cc1cccc(CNC(=O)CSc2nc3nc[nH]c3c(=O)[nH]2)c1 | –
CC(=O)N1CCN(C(=O)c2nc(N)nc3c2CCCC3)CC(O)C1 (stereo not given) | 25.1µM
CCCCCCOc1ccccc1/C=N/N=C(N)N | –
COc1cc(-c2ccccc2)sc1C(=O)N1CCS(=O)CC1 | –
CCc1cccc2sc(N3CCN(C(=O)C4CC4)CC3)nc12 | –
Cc1ccc(F)cc1-c1cn(C)c(=O)n2cc(COc3ccccc3)nc12 | –
Cc1ccc(C)c(C(=O)N2CCN(c3ncccn3)CC2)c1 | –
Cc1ccc(-c2cc3c(ccn3CC3CCN([S+](C)(=O)[O-])CC3)c(N3CCOCC3)n2)cn1 | 32µM
O=C(NCCCc1ccccc1)c1ccc(CN2C(=O)NC3(CCOCC3)C2=O)cc1 | –
O=C(CCC1NC(=O)c2ccccc2NC1=O)NC1CCCCCCC1 (stereo not given) | –
O=C1CC(c2ccccc2)N(C(=O)CNC(=O)c2ccc3cc[nH]c3c2)CCCCCN1 (stereo not given) | 25µM
CC(C)c1nc2cc(NC(=O)Cc3ccc([N+](=O)[O-])cc3)ccc2o1 | –
CCC1(c2ccc(C)cc2)NC(=O)N(Cc2ncc(-c3ccccc3)o2)C1=O (stereo not given) | –
O=C(CN1C(=O)NC2(CCCCC2)C1=O)Nc1ccc(C(F)(F)F)cc1 | –
SMILES | KDM5B inh
CN1C(=O)COc2ccc(C(=O)N3CC(C)(C)[C@@](C)(O)C3)cc21 | 32µM
NC(=O)c1ccc(-c2nc(CSc3ccc4c(c3)OCCCO4)cs2)cc1 | –
CCc1ccc(C(=O)NCc2nnc3cc(-c4nc(C(C)C)no4)ccn23)cc1 | –
Cn1c(=O)c2ccnn2c2ccc(C(=O)NCCN3CCC(N4CCCCC4)CC3)cc21 | 28µM
Cc1cc(C)cc(NC(=O)COc2ccc3c(C)cc(=O)oc3c2)c1 | –
O=C(O)CCCC(=O)OCCCc1ccccc1 | –
CCOc1ccc(CN2CCNC(=O)C2CC(=O)NC2CCCCCC2)cc1 (stereo not given) | –
CC(C)CC(=O)NCCc1ccccn1 | –
COc1ccc(C)cc1-n1nnc(-c2nc(-c3ccccc3)no2)c1N | –
c1cnc2[nH]cc(-c3nc4ccncc4[nH]3)c2c1 | 35µM!
Cc1noc(-c2ccc(NCc3ccccc3)c([N+](=O)[O-])c2)n1 | –
Fc1ccc(Cc2nc3nccc(-c4ccccc4)n3n2)cc1 | 28.2µM
FC(F)(F)c1cccc(Nc2cnc3ccc(-n4ccnc4)nn23)c1 | –
COC1CN(c2cccc(F)c2)C12CCN(C(=O)CC1CCN(C(C)=O)CC1)CC2 (stereo not given) | –
COc1cncc(-c2cc(C(=O)NCc3cccnc3)c3c(c2)N(C)CCO3)c1 | –
CS(=O)(=O)N1CCCC(C(=O)NCCCN2CCCc3ccccc32)CCNC(=O)CC1 (stereo not given) | 32µM
COc1ccc2nc3n(c2c1)[C@@H](CNC(=O)c1ccc(C#N)cc1)COC3 | –
COc1ccccc1Nc1cc(C(=O)NCc2cccnc2)c2ccccc2n1 | –
Cc1noc(C)c1-c1cnc(NC(=O)c2ccc(Cl)cc2)c2c1CCO2 | –
COc1cccc(CN2CC3(C2)C(=O)N(Cc2cccc(Cl)c2)C(=O)[C@@H]2C[C@@H](O)CN23)c1 | –
COc1ccc(NC(=O)CN(C)C(=O)COc2ccc3oc4c(c3c2)CCCC4)cc1 | –
Cc1ccnn1CCC(=O)Nc1nn(C)c2cccc(N3CCOCC3)c12 | 28.2µM
COc1cccc(CCNC(=O)c2c(C)noc2-c2cc(OC)cc(OC)c2)c1 | –
Cc1ccc(Nc2cc(C)nc(NCc3ccccc3)n2)c(C)c1 | –
Fc1ccc(OC2CNC2)cc1F | –
N#Cc1ccccc1OCC(=O)NNC(=O)C1COc2ccccc2O1 (stereo not given) | –
CS(=O)(=O)N1CCCC(C(=O)NCCc2cccnc2)CCNC(=O)CC1 (stereo not given) | –
